In the library only some 12% were active in any assay of this set; here they are far more common.
CHX counter – affects cycloheximide protein synthesis inhibition readout, counter-screen | cell reporter, cycloheximide protein synthesis inhibition counterscreen | max response, % | 300,000 compounds, 12% hits; in the data active = max response mostly above about 13%, no sharp cut-off; inactive = mostly below about 14%; note: read at 38.3 µM for the half of the compounds with a filed dose; 0% is about no effect
SARS PLpro yeast – inhibitors of SARS-CoV papain-like protease in yeast | S. cerevisiae expressing SARS-CoV PLpro, growth rescue | Potency, µM (top dose mostly 32.9 µM), for the others: top-dose activity, positive = growth rescue, most hits filed as activators | 330,000 compounds, 0.19% hits; note: potency is the fitted concentration of half-maximal effect; 0% is about no effect; nearly all actives have a fitted effect of over 55% in size
NS1 inh – blocks influenza NS1 protein function; Potency, µM (series often up to 46.1 µM), inactives show at the highest dose activity, positive = more growth; AID 2326; 270,000 compounds, 0.4% hits; note: potency is the fitted concentration of half-maximal effect; actives are rising curves; nearly all actives have a fitted effect of over 50% in size
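OD600 was taken as the measure of yeast growth restored by compound in an NS1-expressing S. cerevisiae strain. Cells had been washed out of glucose medium and diluted 1:100 into galactose -URA medium, pH 6.0.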
Shiga inhibitor – Shiga toxin inhibition; Vero cells, Shiga toxin protein synthesis inhibition reporter; inhibition, % at 38.7 µM; 290,000 compounds, 9.2% hits; AID 2315; in the data active = inhibition mostly above about 28%, no sharp cut-off; inactive = mostly below about 43%; note: 0% is about no effect
* marks the source's active call; other numbers are inactive results; ? = inconclusive; · = not tested or not shown; + = active, no number; [ ] = remark or other dose. Unless noted, calls come from the whole dose curve.

SMILES	CHX counter	SARS PLpro yeast	NS1 inh	Shiga inhibitor
CCn1c2nc(SCCN3CCOCC3)nnc2c2cc(C)cc(C)c21	-2.8	-0.5%	-3.7%	-9.4
COCCN(C(=O)CSc1nnc(-c2cccc(OC)c2)n1C)c1c(N)n(Cc2ccccc2)c(=O)[nH]c1=O	0.5	-0.3%	·	13.4
Cc1nc(C#N)c(N/N=C/c2c(F)cccc2Cl)o1	28.1*	11.2µM*	-32.9%	35.0
O=C(N/N=C/C=C/c1ccc2c(c1)OCO2)C(O)c1ccccc1 (stereo not given)	10.9	0.4%	2.8%	46.5*
CCOC(=O)C(O)(c1ccc(NC(=O)NC2CCCCC2)cc1)C(F)(F)F (stereo not given)	19.7*	-0.6%	-0.1%	57.6
CC(=O)C12C3C4C(C5C1C3C5(Br)C41OCCO1)C21OCCO1 (stereo not given)	0.5	12.6%	·	-3.5
CN=C(Nc1ccc(Cl)cc1)c1cccc(C(F)(F)F)c1	-1.8	-2.7%	-8.4%	8.8
CCCCC(=O)Nc1cccc(-c2nc3ncccc3o2)c1C	14.8*	-1.7%	-3.5%	43.2
NC(=O)c1ccc(NC(=O)CSc2cn(CC(=O)N3CCOCC3)c3ccccc23)cc1	9.2	-3.8%	0.8%	-7.5
CC(C)(C)NC(=S)NCCc1ccccc1	30.5*	33.7%	-21.5%	74.8*
Cc1ccc(O)c(C(=O)CC(=O)c2cccc(F)c2)c1	37.8*	-6.2%	-163.2%	60.6*
C(=C/c1nccc2c1[nH]c1ccccc12)/c1ccc2c(c1)OCO2	36.9	-17.1%	-32.1%	39.6*
COc1cc(CC(=O)NCCCc2ccccc2)cc(OC)c1OC	-6.2	8.6%	6.6%	-5.3
Cc1ccc(C(=O)OCC(=O)NCc2cccs2)c(C)c1	41.2*	-4.3%	1.1%	112.5*
O=C(N/N=C\c1cccc(Cl)c1)c1ccc(Cn2cccn2)o1	5.2	7.9%	-13.3%	-18.5
O=C(COc1ccccc1)OCC(=O)c1ccc(O)cc1O	·	-8.2%	·	·
CC(C)NC(=O)c1nc2ccccc2s1	23.7*	-2.2%	12.6%	30.5*
COCCCN1C(=O)N(c2ccccc2)C(=O)C1CC(=O)Nc1ccc(F)cc1 (stereo not given)	1.3	0.8%	-2.1%	-7.4
c1ccc(C[n+]2csc3ccccc32)cc1	14.3	-29.5%	-5.2%	108.8*
Cc1ccc(Cl)cc1NC(=O)NCc1ccccn1	9.3	-6.2%	5.5%	10.5
CCOc1cc(-c2sc(Nc3ccccc3)n[n+]2C)ccc1OC	1.5	6.5%	-25.2%	5.9
CCc1nnc(SC(C)C(=O)Nc2nccs2)n1C (stereo not given)	-2.0	2.8%	10.5%	-5.8
c1ccc(OCCOc2ncnc3sccc23)cc1	37.7*	-3.6%	-9.4%	68.9*
Cc1oc2cc(O)ccc2c(=O)c1Oc1ccc(F)cc1	12.6	-2.9%	-6.9%	-5.3
CCOC(=O)c1c(NC(=O)COc2cccc3c2CCN(C)C3=O)sc2c1CCC2	-3.1	-5.7%	23.4%	5.9
SMILES	CHX counter	SARS PLpro yeast	NS1 inh	Shiga inhibitor
N/C(=N\OC(=O)CCc1ccccc1)c1ccccc1Cl	27.5*	-0.3%	·	106.9*
COc1ccccc1CC(=O)Nc1ccc2nc(C)sc2c1	24.9*	-0.3%	-5.4%	79.5*
CCOc1ccc(CCNC(=O)c2cccc(-n3cnnn3)c2)cc1OCC	·	-3.8%	·	·
COc1cc(NC(=O)c2oc3ccccc3c2C)ccc1NC(=O)c1ccco1	29.3*	-1.9%	-3.6%	63.3*
O=C(NCc1ccccn1)Nc1cccc(NC(=O)NCc2ccccn2)c1	5.0	6.4%	-1.2%	12.2
CCOc1cccc(C(=O)NC(=S)Nc2cccc(C)c2)c1	8.9	?	13.3%	65.5*
COC(=O)c1c(-c2ccc(F)cc2)csc1NC(=O)C1CCCO1 (stereo not given)	26.3*	-1.5%	-33.5%	68.1
Cc1ccccc1Nc1nc(N)nc(CSc2nnc(-c3ccccc3)n2C)n1	18.1*	-2.4%	0.8%	30.9
CCOC(=O)c1cc2n(n1)C(C(F)(F)F)CC(C)N2 (stereo not given)	12.2*	-5.2%	9.4%	13.1
Cc1cc(NS(=O)(=O)c2ccc(NC(=O)Nc3ccc4c(c3)OCO4)cc2)no1	19.6	5.9%	6.2%	34.9*
COc1ccc(OCCN2C(=O)c3cccc(N)c3C2=O)cc1	31.6*	-3.0%	11.0%	73.9*
Cc1ccc(NC(=O)c2ccncc2)cc1S(=O)(=O)N(C)C	0.1	0.5%	2.6%	7.3
CN(C)CCOC(=O)NCC12CC3CC(CC(C3)C1)C2	6.5	-0.1%	3.6%	-8.4
Cc1cc(NC(=O)c2ccc(N3CCCC3)c([N+](=O)[O-])c2)no1	20.0*	-0.5%	·	22.7
Cc1ccc(C)c(NC(=O)c2cc(-c3cc(C)c(C)cc3O)n[nH]2)c1	30.1*	1.5%	1.5%	61.4*
CCCOc1ccc(C(=O)Nc2ccc(N(C)C)cc2)cc1	47.4*	-4.9%	13.1%	140.7*
O=C(N/N=C/c1ccoc1)c1cc(Br)ccc1O	31.3*	11.2%	-24.1%	56.9
O=C(/C=C/c1ccc2ccccc2n1)c1cc(Cl)ccc1O	39.1*	-4.8%	10.7%	65.7*
